{"source": "PubChem BioAssay (EPA / NIEHS)", "note": "Records with an inconclusive call do not appear. The source made the active and inactive calls. How the source made its calls: active means hit-call score of the fitted dose curve at least 0.9, where 1 is the maximum; inconclusive means response in the unintended direction; inactive means score below 0.9."}
{"target": "Retinoic acid receptor RXR-alpha (Homo sapiens) (UniProt P19793)", "sequence (P19793 whole entry, looked up)": "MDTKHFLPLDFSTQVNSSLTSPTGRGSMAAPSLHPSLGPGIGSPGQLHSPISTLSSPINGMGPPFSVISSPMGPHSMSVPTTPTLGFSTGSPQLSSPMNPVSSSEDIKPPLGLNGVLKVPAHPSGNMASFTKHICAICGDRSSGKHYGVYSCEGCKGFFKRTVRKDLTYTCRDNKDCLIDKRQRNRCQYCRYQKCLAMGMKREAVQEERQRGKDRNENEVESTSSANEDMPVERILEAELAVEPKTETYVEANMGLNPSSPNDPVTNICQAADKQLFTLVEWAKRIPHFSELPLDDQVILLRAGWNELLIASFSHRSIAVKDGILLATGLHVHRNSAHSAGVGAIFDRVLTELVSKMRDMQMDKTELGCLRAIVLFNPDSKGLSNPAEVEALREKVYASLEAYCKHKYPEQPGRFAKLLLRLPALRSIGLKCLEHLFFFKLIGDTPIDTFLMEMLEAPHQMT", "assay": "OT_NURR1_NURR1RXRa_0480: Odyssey Thera (OT) 8-hour HEK293T Protein Complementation Assay for Nurr1/retinoid X receptor (RXR) (AID 2283385)", "protocol": "OT_NURR1_NURR1RXRa_0480 is a cell-based assay that uses HEK293T, a human kidney cell line, with measurements taken at 8 hours after chemical dosing in a 384-well plate.OT_NURR1_NURR1RXRa_0480 is one of one assay component(s) measured or calculated from the OT_NURR1_NURR1RXRa_0480 assay. It is designed to make measurements of protein fragment complementation, a form of binding reporter, as detected with fluorescence intensity signals by Protein-fragment Complementation technology.Data from the assay component OT_NURR1_NURR1RXRa_0480 was analyzed into 1 assay endpoint. This assay endpoint, OT_NURR1_NURR1RXRa_0480, was analyzed in the positive analysis fitting direction relative to DMSO as the negative control and baseline of activity. Using a type of binding reporter, measures of receptor for gain-of-signal activity can be used to understand the binding at the pathway-level as they relate to the gene RXRA. Furthermore, this assay endpoint can be referred to as a primary readout, because the performed assay has only produced 1 assay endpoint. To generalize the intended target to other relatable targets, this assay endpoint is annotated to the nuclear receptor intended target family, where the subfamily is non-steroidal.\nProtein-fragment complementation assay, or PCA, is a method for the identification and quantification of protein-protein interactions. In the PCA, the proteins of interest (\"bait\" and \"prey\") are each covalently linked to fragments of a third protein (e.g. DHFR, which acts as a \"reporter\"). Interaction between the bait and the prey proteins brings the fragments of the reporter protein in close proximity to allow them to form a functional reporter protein whose activity can be measured."}
{"smiles": "O=C(O)CCCC[C@@H]1SC[C@@H]2NC(=O)N[C@@H]21", "outcome": "inactive"}
{"smiles": "CCCCC/C=C\\C/C=C\\CCCCCCCC(=O)OC", "AC50": "12 µM (active)"}
{"smiles": "CCCCC(CC)CCC(CC(C)C)OS(=O)(=O)O", "note": "(stereo not given)", "outcome": "inactive"}
{"smiles": "O=C(C=Cc1ccccc1)OCc1ccccc1", "outcome": "inactive"}
{"smiles": "CC(C)=CCC[C@H](C)CCO", "AC50": "75.8 µM (active)"}
{"smiles": "C=C[Si](C)(C)O[Si](C)(C)C=C", "outcome": "inactive"}
{"smiles": "CNC(=S)NN", "AC50": "50 µM (active)"}
{"smiles": "Cn1c([N+](=O)[O-])cnc1COC(N)=O", "outcome": "inactive"}
{"smiles": "CC(C)c1ccc2c(C(C)C)cc(C(C)C)c(S(=O)(=O)O)c2c1", "outcome": "inactive"}
{"smiles": "O=c1cc(-c2ccccc2)oc2ccccc12", "outcome": "inactive"}
{"smiles": "CC(C)c1ccc2cc(C(C)C)ccc2c1", "outcome": "inactive"}
{"smiles": "CC/C=C\\C/C=C\\C/C=C\\CCCCCCCC(=O)O", "outcome": "inactive"}
{"smiles": "CC(C)(C)c1ccc(-c2ccc(C(C)(C)C)cc2)cc1", "AC50": "85.6 µM (active)"}
{"smiles": "O=C(OCC1CCC2OC2C1)C1CCC2OC2C1", "note": "(stereo not given)", "outcome": "inactive"}
{"smiles": "Cc1ccc(C(C)c2ccc(C)c(C)c2)cc1C", "AC50": "83.5 µM (active)"}
{"smiles": "O=C(C(Cl)Cl)N1CCOC12CCCCC2", "outcome": "inactive"}
{"smiles": "CCCCCCCCCCOS(=O)(=O)O", "outcome": "inactive"}
{"smiles": "CCCCCCCCCCCCCOP(=O)(O)O", "outcome": "inactive"}
{"smiles": "CC(C)(C)c1ccc(N)cc1", "outcome": "inactive"}
{"smiles": "NC(CO)(CO)CO", "outcome": "inactive"}
{"smiles": "CCCCCc1ccc(Cl)cc1", "outcome": "inactive"}
{"smiles": "Cc1ccc(C(C)(C)C)cc1", "outcome": "inactive"}
{"smiles": "CC(C)C1=CC2=CC[C@@H]3[C@](C)(CCC[C@@]3(C)C(=O)O)[C@H]2CC1", "outcome": "inactive"}
{"smiles": "Oc1ccc(Cl)cc1Cc1cc(Cl)ccc1O", "AC50": "11.7 µM (active)"}
{"smiles": "O=S(=O)(O)c1ccccc1C=Cc1ccc(-c2ccc(C=Cc3ccccc3S(=O)(=O)O)cc2)cc1", "outcome": "inactive"}
{"smiles": "O=C(c1ccccc1)C1CCC1", "outcome": "inactive"}
{"smiles": "CC=C1CC2C=CC1C2", "note": "(stereo not given)", "outcome": "inactive"}
{"smiles": "CN(C)c1ccc(N=Nc2ccccc2C(=O)O)cc1", "outcome": "inactive"}
{"smiles": "NC(=O)c1ccccc1O", "outcome": "inactive"}
{"smiles": "CC(CC=O)CCCC(C)(C)O", "note": "(stereo not given)", "outcome": "inactive"}
{"smiles": "CCOC(=O)Cc1cccc2ccccc12", "outcome": "inactive"}
{"smiles": "CN(C)c1ccc(C(=N)c2ccc(N(C)C)cc2)cc1", "AC50": "27.7 µM (active)"}
{"smiles": "Cc1cc(C)c(C)cc1C", "outcome": "inactive"}
{"smiles": "CC(=O)OC(C)C", "outcome": "inactive"}
{"smiles": "CC(C)(C)c1ccc(OC(=O)c2ccccc2O)cc1", "AC50": "50 µM (active)"}
{"smiles": "CCCCCCCOC(=O)CCC", "outcome": "inactive"}
{"smiles": "CCCCC/C=C\\CCC=O", "outcome": "inactive"}
{"smiles": "CO[Si](OC)(OC)c1ccccc1", "outcome": "inactive"}
{"smiles": "CCN(CCC#N)c1ccc(N=Nc2c(Cl)cc([N+](=O)[O-])cc2Cl)cc1", "AC50": "67.7 µM (active)"}
{"smiles": "CCCCCCCC/C=C\\CCCCCCCC(=O)OCCO", "AC50": "38.4 µM (active)"}
